Assay [1] has as its target Glucocorticoid receptor (Homo sapiens) (UniProt P04150). Briefly: NVS_NR_hGR: NovaScreen (NVS) Nuclear Receptor Binding Assay for human Glucocorticoid Receptor (GR) (AID 2283363). The method, boiled down: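 Filter scintillation readout of tritiated/iodinated radioligand displaced by test chemical; cell-free extracted protein; 16 h. DMSO = negative control/baseline. Duplicate single-point 25 uM screen, then concentration-response on actives.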

Assay [2] has as its target guinea pig Sigma Receptor, Non-selective Binding, SIGMAR1 (gene 100135589) (UniProt Q60492). Briefly: NVS_OR_gSIGMA_NonSelective: NovaScreen (NVS) Nuclear Receptor Binding Assay for guinea pig Sigma Receptor, Non-selective Binding (AID 2283367). The method, boiled down:
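Membranes from guinea pig brain incubated with radioligand and test chemical for 1 h, then filtered and scintillation-counted. Duplicate primary testing at 25 uM, with concentration-series follow-up for actives.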

Assay [3] has as its target human Dopamine Transporter (DAT), SLC6A3 (gene 6531) (UniProt Q01959). The experiment in a line: NVS_TR_hDAT: NovaScreen (NVS) Transporter Assay for human Dopamine Transporter (DAT) (AID 2283374).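 Also: activity means loss of bound radioligand signal relative to DMSO.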 The method, boiled down:
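hDAT membranes + tritiated/iodinated radioligand, competitive displacement; 1 h; filter scintillation readout. Single conc 25 uM (duplicate), then conc-response for actives. DMSO = negative control.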

The target of assay [4] is rat Serotonin Transporter (SERT), Slc6a4 (gene 25553) (UniProt P31652). Briefly: NVS_TR_rSERT: NovaScreen (NVS) Transporter Assay for rat Serotonin Transporter (SERT) (AID 2283375). The method, boiled down: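 Steps: rat forebrain membranes dosed with chemical (25 uM duplicate primary; concentration series for actives); 1 h incubation; labelled ligand bound, filtered, counted by scintillation. Activity scored as signal loss vs DMSO.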

In assay [5] the target is human Norepinephrine Transporter (NET), SLC6A2 (gene 6530) (UniProt P23975). Briefly: NVS_TR_hNET: NovaScreen (NVS) Transporter Assay for human Norepinephrine Transporter (NET) (AID 2283377).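 Also: cell-free membrane protein extracted from CHO cells expressing human NET.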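 As to AC50: displacement of radioligand from human NET seen as loss of scintillation signal.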 The method, boiled down: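 CHO cell extracts expressing the transporter; tritiated or iodinated tracer displaced competitively; filtration plus scintillation readout at 1 h. Single-point duplicates at 25 uM, concentration series for follow-up; activity = signal drop relative to DMSO.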
human Norepinephrine Transporter (NET), SLC6A2 (gene 6530), sequence (P23975 whole entry, looked up): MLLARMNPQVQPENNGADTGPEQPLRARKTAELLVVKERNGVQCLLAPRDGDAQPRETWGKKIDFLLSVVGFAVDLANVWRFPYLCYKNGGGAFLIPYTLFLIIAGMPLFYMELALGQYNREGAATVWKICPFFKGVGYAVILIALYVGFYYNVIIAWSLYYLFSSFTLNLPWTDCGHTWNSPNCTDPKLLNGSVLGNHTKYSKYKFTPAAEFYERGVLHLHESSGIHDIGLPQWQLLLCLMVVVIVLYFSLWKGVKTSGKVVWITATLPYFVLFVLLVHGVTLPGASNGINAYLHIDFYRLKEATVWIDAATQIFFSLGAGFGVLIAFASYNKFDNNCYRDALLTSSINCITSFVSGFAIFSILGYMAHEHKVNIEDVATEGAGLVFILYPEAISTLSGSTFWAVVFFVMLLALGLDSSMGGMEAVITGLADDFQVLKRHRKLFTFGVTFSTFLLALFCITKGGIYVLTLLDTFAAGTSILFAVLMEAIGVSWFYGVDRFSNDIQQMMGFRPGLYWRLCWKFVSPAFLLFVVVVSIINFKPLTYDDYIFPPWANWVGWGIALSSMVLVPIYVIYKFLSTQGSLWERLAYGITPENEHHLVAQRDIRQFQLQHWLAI

In assay [6] the target is mouse Estrogen Receptor alpha (Era), Esr1 (gene 13982) (UniProt P19785). The experiment in a line: NVS_NR_mERa: NovaScreen (NVS) Nuclear Receptor Binding Assay for mouse Estrogen Receptor alpha (Era) (AID 2283378).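 Also: hit means loss of bound radioligand signal relative to DMSO.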 Put shortly: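 Test chemicals competed against a specific radioligand for binding to cell-free mouse Era. Duplicate wells at 25 uM were read 18 hours later by filter-based radiodetection, with loss of signal against DMSO scored as activity.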

Assay [7] deals with Estrogen receptor (Homo sapiens) (UniProt P03372). Briefly: OT_ERa_GFPERaERE_0480: Odyssey Thera (OT) 8-hour HeLa Transcription Induction Assay for Estrogen Receptor (AID 2283381; active = hit-call score of the fitted dose curve at least 0.9, where 1 is the maximum; inactive = score below 0.9). The method, boiled down: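 An 8 h HeLa transcription-induction format with a GFP reporter under ERE control, read by fluorescence microscopy; single endpoint fitted positively with DMSO as baseline.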
Estrogen receptor (Homo sapiens), sequence (P03372 whole entry, looked up): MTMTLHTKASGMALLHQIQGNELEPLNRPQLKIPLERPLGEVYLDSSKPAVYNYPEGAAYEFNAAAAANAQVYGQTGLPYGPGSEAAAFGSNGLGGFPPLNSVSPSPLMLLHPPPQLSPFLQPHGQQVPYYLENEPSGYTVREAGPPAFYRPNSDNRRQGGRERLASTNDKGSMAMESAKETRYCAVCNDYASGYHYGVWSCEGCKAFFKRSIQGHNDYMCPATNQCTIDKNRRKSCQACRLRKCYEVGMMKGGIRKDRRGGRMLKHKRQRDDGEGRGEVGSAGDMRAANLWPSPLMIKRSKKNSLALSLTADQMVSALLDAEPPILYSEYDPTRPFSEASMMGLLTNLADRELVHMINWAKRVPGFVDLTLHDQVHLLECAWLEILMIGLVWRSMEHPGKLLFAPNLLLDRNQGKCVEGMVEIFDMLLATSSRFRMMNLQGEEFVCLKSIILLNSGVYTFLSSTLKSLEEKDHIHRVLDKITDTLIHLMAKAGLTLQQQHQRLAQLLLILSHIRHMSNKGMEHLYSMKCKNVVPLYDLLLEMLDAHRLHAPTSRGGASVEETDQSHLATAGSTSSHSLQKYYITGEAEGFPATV

Assay [8] has the same target. Briefly: OT_ERa_GFPERaERE_0120: Odyssey Thera (OT) 2-hour HeLa Transcription Induction Assay for Estrogen Receptor (AID 2283382). Put shortly:
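Two-hour compound treatment of HeLa cells preceded microscopy imaging of an inducible fluorescent reporter. Image-based quantification gave one endpoint, analysed for signal increase relative to DMSO controls.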

In assay [9] the target is Retinoic acid receptor RXR-alpha (Homo sapiens) (UniProt P19793). The experiment in a line: OT_NURR1_NURR1RXRa_0480: Odyssey Thera (OT) 8-hour HEK293T Protein Complementation Assay for Nurr1/retinoid X receptor (RXR) (AID 2283385). Put shortly:
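Gain in fluorescent complementation signal over DMSO, measured 8 hours after chemical dosing of human kidney HEK293T cells, indicated enhanced Nurr1–RXRα association.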

The target in assay [10] is Estrogen receptor beta (Homo sapiens) (UniProt Q92731). Briefly: OT_ER_ERbERb_1440: Odyssey Thera (OT) 24-hour HEK293T Protein-Complementation Assay for Estrogen Receptor-beta/-beta Homodimer (AID 2283380).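 Also: scored as signal increase over DMSO baseline for both agonists and antagonists.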 Put shortly:
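HEK293T cells stably expressing ER beta LBD (aa 310-547) homodimer fragment-complementation reporter, dosed 24 h. Cells formaldehyde-fixed, Draq5-stained; gain in nuclear (agonist) or nuclear plus cytoplasmic (antagonist) fluorescence versus DMSO read by laser scanning cytometry.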

Assay [11] addresses rat Androgen Receptor (AR), Ar (gene 24208) (UniProt P15207). Briefly: NVS_NR_rAR: NovaScreen (NVS) Nuclear Receptor Binding Assay for rat Androgen Receptor (AR) (AID 2283366). Put shortly: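 Actives from a duplicate single-concentration (25 uM) primary run went on to concentration series. Displacement of radioligand was counted by filtration and scintillation, 18 h post-dose, using prostate extracts from testosterone-pretreated rats, with DMSO as baseline.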

In assay [12] the test system is guinea pig Dopamine Transporter (DAT), gene 100714898. The experiment in a line: NVS_TR_gDAT: NovaScreen (NVS) Transporter Assay for guinea pig Dopamine Transporter (DAT) (AID 2283369).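 Also: active compounds lower bound radioligand signal relative to DMSO.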 Put shortly:
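Test chemicals were incubated 2 h with guinea pig striatal membranes and a radioligand; bound label was separated by filtration and counted. Screening ran at 25 uM, followed by concentration-response testing to a 50 uM maximum.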

Assay [13] addresses Peroxisome proliferator-activated receptor gamma (Homo sapiens) (UniProt P37231). The experiment in a line: NVS_NR_hPPARg: NovaScreen (NVS) Nuclear Receptor Binding Assay for human Peroxisome Proliferator-activated Receptor gamma (PPARg) (AID 2283370). The method, boiled down: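 Fluorescence polarization measures competitive binding to extracted PPARg in a cell-free format. Reading is taken at 2 h; activity is signal loss relative to DMSO. Screening at 25 uM in duplicate preceded confirmatory dose series.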

Assay [14] deals with Agonist Androgen Response Element (ARE), AR (gene 367) (UniProt P10275). The experiment in a line: OT_AR_ARELUC_AG_1440: Odyssey Thera (OT) 24-hour CHO-K1 Luciferase Assay for Agonist Androgen Response Element (ARE) (AID 2283379). Put shortly:
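Gain-of-signal reporter endpoint: cells (CHO-K1, hamster) are treated 24 h, luciferin/ATP reagent added, and luminescence compared with DMSO baseline.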

Assay [15] has as its target Bile acid receptor (Homo sapiens) (UniProt Q96RI1). Briefly: OT_FXR_FXRSRC1_0480: Odyssey Thera (OT) 8-hour HEK293T Protein-Complementation Assay for Farnesoid X receptor/SRC-1 Co-activator (AID 2283383). The method, boiled down:
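Readings were taken 8 h after dosing HEK293T cells in a split-reporter complementation format pairing FXR with SRC-1. Increased fluorescence relative to DMSO-treated wells defined activity.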

Assay [16] shares this target. Briefly: OT_FXR_FXRSRC1_1440: Odyssey Thera (OT) 24-hour HEK293T Protein-Complementation Assay for Farnesoid X receptor/SRC-1 Co-activator (AID 2283384). The method, boiled down:
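Single endpoint, analysed for increased fluorescence against DMSO controls. HEK293T cells carrying FXR and SRC-1 linked to complementary reporter halves were exposed to chemicals for 24 h before reading.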

Assay [17] addresses Nuclear receptor subfamily 1 group I member 2 (Homo sapiens) (UniProt O75469). Briefly: NVS_NR_hPXR: NovaScreen (NVS) Nuclear Receptor Binding Assay for human Pregnane X Receptor (PXR) (AID 2283365).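 Also: a drop in FRET signal versus DMSO baseline means the compound binds.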 The method, boiled down:
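Binding was measured by time-resolved fluorescence resonance energy transfer after a 2 h exposure of extracted human PXR protein without cells. Compounds were first tested at 25 uM in duplicate, with concentration series for actives; DMSO defined baseline.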

For assay [18], the target named is human Adenosine Transporter (Adot), SLC29A1 (gene 2030) (UniProt Q99808). Briefly: NVS_TR_hAdoT: NovaScreen (NVS) Transporter Assay for human Adenosine Transporter (Adot) (AID 2283368). The method, boiled down:
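Binding displacement on U937 extracted protein, read 1 h post-dose by filtration and scintillation counting. Primary duplicate test at 25 uM, then singleton concentration series with 50 uM top; DMSO baseline.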

Each structure is given as a SMILES string. Several values for one entry are separate records, joined by “and”; a condition that tells them apart may be missing. Equal entries are not always repeated. Results filed as inconclusive are left out. More than one record can exist for a structure, and the calls need not agree. Activity calls are given as the source filed them. The calls were made as follows, unless noted: active = hit-call score of the fitted dose curve at least 0.9, where 1 is the maximum; inconclusive = response in the unintended direction; inactive = score below 0.9.

guinea pig Sigma Receptor, Non-selective Binding, SIGMAR1 (gene 100135589), sequence (Q60492 whole entry, looked up): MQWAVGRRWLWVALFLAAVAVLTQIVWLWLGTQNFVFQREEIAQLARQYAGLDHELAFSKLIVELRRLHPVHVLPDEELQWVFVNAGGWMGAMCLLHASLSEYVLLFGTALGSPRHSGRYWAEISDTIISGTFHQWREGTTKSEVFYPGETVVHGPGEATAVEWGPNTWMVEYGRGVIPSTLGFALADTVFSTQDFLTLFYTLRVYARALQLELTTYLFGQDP
Estrogen receptor beta (Homo sapiens), sequence (Q92731 whole entry, looked up, the tested form may be a part): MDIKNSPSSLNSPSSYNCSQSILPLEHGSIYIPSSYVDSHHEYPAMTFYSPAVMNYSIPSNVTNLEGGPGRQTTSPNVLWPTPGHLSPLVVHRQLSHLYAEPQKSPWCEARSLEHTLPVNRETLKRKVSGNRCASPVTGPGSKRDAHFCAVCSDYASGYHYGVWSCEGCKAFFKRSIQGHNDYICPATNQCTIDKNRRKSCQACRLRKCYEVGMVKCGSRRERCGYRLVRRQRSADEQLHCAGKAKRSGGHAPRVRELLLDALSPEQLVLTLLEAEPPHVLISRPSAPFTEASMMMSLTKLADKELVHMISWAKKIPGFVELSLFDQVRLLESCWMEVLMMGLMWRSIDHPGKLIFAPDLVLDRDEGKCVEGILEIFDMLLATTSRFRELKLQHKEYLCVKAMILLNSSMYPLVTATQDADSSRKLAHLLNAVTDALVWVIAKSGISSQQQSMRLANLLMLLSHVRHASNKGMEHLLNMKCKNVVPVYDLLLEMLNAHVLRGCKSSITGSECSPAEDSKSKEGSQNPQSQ
Retinoic acid receptor RXR-alpha (Homo sapiens), sequence (P19793 whole entry, looked up): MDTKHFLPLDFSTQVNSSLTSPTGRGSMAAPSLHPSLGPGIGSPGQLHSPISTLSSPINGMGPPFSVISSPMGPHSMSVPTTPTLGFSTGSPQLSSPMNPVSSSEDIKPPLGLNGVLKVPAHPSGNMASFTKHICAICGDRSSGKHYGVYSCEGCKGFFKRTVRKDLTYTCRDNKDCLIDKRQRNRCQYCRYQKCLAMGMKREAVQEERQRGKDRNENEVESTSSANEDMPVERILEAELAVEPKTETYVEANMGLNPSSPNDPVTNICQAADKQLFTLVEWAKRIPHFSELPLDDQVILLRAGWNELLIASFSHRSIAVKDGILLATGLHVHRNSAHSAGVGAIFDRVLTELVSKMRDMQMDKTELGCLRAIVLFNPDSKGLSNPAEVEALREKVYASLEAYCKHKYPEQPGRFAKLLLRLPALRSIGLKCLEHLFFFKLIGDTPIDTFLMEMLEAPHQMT
Nuclear receptor subfamily 1 group I member 2 (Homo sapiens), sequence (O75469 whole entry, looked up): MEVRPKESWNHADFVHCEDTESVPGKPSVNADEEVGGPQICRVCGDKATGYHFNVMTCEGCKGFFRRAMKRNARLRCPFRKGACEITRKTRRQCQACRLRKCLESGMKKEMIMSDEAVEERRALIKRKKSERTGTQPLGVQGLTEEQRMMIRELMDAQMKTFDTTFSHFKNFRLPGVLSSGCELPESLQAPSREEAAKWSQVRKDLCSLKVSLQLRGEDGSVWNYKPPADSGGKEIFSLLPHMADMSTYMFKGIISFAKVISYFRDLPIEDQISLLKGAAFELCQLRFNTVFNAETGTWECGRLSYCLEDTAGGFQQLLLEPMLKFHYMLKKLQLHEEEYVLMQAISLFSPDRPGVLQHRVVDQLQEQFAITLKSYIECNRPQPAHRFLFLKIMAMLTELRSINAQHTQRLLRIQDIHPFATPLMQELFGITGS
Peroxisome proliferator-activated receptor gamma (Homo sapiens), sequence (P37231 whole entry, looked up): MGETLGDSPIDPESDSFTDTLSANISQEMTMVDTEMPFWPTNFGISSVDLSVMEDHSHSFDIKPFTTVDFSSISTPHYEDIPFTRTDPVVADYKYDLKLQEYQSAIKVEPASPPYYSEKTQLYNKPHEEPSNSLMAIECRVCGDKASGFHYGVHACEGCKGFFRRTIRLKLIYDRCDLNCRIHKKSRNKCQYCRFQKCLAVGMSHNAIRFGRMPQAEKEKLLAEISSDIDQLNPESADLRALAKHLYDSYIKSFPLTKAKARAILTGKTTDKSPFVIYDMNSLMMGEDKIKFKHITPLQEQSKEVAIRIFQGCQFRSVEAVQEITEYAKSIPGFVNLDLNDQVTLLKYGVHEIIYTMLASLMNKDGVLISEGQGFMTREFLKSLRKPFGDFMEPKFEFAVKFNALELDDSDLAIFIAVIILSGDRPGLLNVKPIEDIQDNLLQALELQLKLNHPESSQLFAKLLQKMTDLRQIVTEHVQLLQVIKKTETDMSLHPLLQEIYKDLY
Bile acid receptor (Homo sapiens), sequence (Q96RI1 whole entry, looked up): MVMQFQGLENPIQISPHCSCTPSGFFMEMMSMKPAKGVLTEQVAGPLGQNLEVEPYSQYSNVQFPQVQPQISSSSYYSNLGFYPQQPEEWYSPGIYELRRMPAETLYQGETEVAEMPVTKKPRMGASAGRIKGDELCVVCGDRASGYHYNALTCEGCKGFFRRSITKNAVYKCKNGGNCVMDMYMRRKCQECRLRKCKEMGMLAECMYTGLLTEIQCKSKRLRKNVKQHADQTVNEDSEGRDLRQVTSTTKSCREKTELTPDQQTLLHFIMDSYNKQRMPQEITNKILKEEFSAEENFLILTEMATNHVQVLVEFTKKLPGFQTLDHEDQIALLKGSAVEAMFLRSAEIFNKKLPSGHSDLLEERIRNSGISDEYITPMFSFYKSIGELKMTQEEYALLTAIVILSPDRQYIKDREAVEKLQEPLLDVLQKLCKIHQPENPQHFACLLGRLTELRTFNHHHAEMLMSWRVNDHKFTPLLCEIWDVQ
Glucocorticoid receptor (Homo sapiens), sequence (P04150 whole entry, looked up): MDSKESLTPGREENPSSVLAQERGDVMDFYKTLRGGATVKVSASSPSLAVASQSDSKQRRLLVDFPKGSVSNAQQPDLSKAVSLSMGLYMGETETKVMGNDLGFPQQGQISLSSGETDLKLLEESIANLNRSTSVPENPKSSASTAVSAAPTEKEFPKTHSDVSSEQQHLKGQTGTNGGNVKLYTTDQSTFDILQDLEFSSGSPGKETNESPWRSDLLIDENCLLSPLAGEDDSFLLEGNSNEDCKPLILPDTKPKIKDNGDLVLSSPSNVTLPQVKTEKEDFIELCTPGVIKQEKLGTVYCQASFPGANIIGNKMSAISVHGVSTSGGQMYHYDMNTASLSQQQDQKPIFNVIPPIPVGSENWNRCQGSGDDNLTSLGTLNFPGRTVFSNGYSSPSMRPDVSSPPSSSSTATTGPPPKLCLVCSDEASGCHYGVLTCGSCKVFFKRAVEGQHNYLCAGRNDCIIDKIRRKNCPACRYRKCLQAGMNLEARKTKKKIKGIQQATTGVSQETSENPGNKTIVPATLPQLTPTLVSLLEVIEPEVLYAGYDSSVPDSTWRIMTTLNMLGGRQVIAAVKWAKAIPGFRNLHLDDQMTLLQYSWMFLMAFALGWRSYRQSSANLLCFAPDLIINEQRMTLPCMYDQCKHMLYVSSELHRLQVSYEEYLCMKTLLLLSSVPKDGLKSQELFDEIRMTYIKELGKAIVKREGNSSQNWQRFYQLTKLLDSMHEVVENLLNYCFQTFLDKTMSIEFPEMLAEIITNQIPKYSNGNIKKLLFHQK

For orientation: AC50 means the concentration at which the activity in the assay is half-maximal. As to `CCCCCCCCCCCCCC[N+](C)(C)C`, the AC50 in assay [1] was 6.85 µM (active) and 29.1 µM (active); in assay [2] it was 0.558 µM (active); in [3], 4.13 µM (active); in assay [4] it was 41.5 µM (active); in assay [5], 3.12 µM (active); in [6], 14.3 µM (active). Besides, the AC50 in assay [8] was 69.9 µM (active). Besides, in assay [7], the outcome was inactive.

Turning to `CCC(C)(C)C1CCC(O)CC1` (centres undefined), the call in assay [2], in assay [6], in assay [7], in [8] and in assay [9] was inactive. Further, the AC50 was 6.46 µM (active) in assay [6]; 16.2 µM (active) and 40.9 µM (active) in assay [7]; 27.5 µM (active) and 24.4 µM (active) in [8].

With `C[C@@H]1C[C@H]2[C@@H]3CCC4=CC(=O)C=C[C@]4(C)[C@@]3(F)[C@@H](O)C[C@]2(C)[C@@]1(O)C(=O)COP(=O)(O)O`, the result in assay [1], in assay [6], in [10], in assay [7], in assay [8] and in [9] was inactive.

In the case of `CCCCCCCCCCCCc1ccccc1S(=O)(=O)O`, the AC50 in assay [1] was 2.47 µM (active); in assay [11], 3.66 µM (active); in [12] it was 37 µM (active); in assay [13] it was 0.194 µM (active); in [3], 16.6 µM (active); in assay [5] it was 9.86 µM (active). Also, the AC50 in [6] is 18 µM (active); in assay [7] it was 96 µM (active); in [8], 94.4 µM (active); in assay [15], 92.9 µM (active); in assay [9], 76 µM (active) and 80.5 µM (active). The molecule was classed as inactive in assay [14], in [10] and in assay [16].

Consider `CCc1ccc(CCOc2ccc(CC3SC(=O)NC3=O)cc2)nc1` (centres undefined), for which the outcome in assay [2], in assay [10], in assay [7] and in [8] was inactive. Also, the AC50 in assay [9] was 53.6 µM (active) and 57.4 µM (active).

As to `c1ccc2c(c1)ccc1ccccc12`, the result in assay [2], in [14], in [7], in assay [8], in assay [15] and in assay [16] was inactive. Besides, the molecule was called inactive in assay [9].

With `CC#C[C@]1(O)CC[C@H]2[C@@H]3CCC4=CC(=O)CCC4=C3[C@@H](c3ccc(N(C)C)cc3)C[C@@]21C`, the result in [1], in assay [17], in [18], in assay [12], in assay [13] and in assay [5] was inactive. Besides, the molecule was classed as inactive in [6], in assay [7], in assay [15], in assay [16] and in [9]. In addition, the AC50 is 9.21 µM (active) in assay [13]; 0.289 µM (active) in assay [6]; 4.33 µM (active) in assay [15]; 5.36 µM (active) in assay [16]; 437 nM (active) in assay [9].

The record behind these values is PubChem BioAssay (EPA / NIEHS).
